From PubChem BioAssay (Tox21)
Results filed as inconclusive are left out. Active and inactive are the calls of the source. Unless noted, the call rests on the fitted dose curve.

Columns and labels:
[1] = qHTS assay to identify small molecule agonists of the peroxisome proliferator-activated receptor delta (PPARd) signaling pathway - cell viability counter screen (AID 743211; active means well fitted curve in the direction sought with a large enough effect in the repeat runs; an effect the other way counts as inactive or inconclusive; further: nearly all actives have a fitted effect of over 55% in size)
Method in brief: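 Viability was measured as CellTiter-Glo luminescence (30 min, room temperature) in the same wells as the beta-lactamase readout. GeneBLAzer PPARd UAS-bla HEK293H cells received compound after 5 h plating and were incubated 17 h at 37 C.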

[2] = biological target: Peroxisome proliferator-activated receptor delta (Homo sapiens) (UniProt Q03181); experiment: qHTS assay to identify small molecule agonists of the peroxisome proliferator-activated receptor delta (PPARd) signaling pathway (AID 743212)
Peroxisome proliferator-activated receptor delta (Homo sapiens), sequence (Q03181 whole entry, looked up): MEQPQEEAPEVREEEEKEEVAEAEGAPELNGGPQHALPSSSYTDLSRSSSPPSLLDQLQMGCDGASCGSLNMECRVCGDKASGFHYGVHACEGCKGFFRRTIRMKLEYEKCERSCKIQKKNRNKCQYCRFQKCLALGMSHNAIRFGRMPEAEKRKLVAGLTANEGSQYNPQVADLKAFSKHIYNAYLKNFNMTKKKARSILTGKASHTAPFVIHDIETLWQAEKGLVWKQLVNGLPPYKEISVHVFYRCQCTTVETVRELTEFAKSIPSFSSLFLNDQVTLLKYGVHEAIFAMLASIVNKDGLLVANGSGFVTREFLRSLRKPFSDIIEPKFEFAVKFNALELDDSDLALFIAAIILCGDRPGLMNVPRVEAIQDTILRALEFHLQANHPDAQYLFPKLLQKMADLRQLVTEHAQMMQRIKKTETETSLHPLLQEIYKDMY
Method in brief: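 GeneBLAzer UAS-bla HEK293H cells carrying a PPARδ construct were exposed to compounds at 37 °C. Beta-lactamase activity was read by FRET fluorescence after 2 h at room temperature with LiveBLAzer B/G substrate.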

[3] = qHTS assay to identify small molecule antagonists of the peroxisome proliferator-activated receptor delta (PPARd) signaling pathway - cell viability counter screen (AID 743213; active means well fitted curve in the direction sought with a large enough effect in the repeat runs; an effect the other way counts as inactive or inconclusive; further: nearly all actives have a fitted effect of over 50% in size)
Method in brief: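 PPARd-bla HEK293H cells (3000/well) got compound plus 300 nM L165041 agonist for 17 h at 37 C. Viability in the same wells came from CellTiter-Glo luminescence after 30 min at room temperature.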

[4] = biological target: Peroxisome proliferator-activated receptor delta (Homo sapiens) (UniProt Q03181); experiment: qHTS assay to identify small molecule antagonists of the peroxisome proliferator-activated receptor delta (PPARd) signaling pathway (AID 743215; active means well fitted inhibition curve with a large enough effect in the signal ratio in the repeat runs, not every such curve was filed as active; the % refers to the signal ratio;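 further: cells stimulated with agonist L165041 at 300 nM final during compound exposure; series mostly up to about 62 µM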)
Method in brief: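 Read-out is beta-lactamase FRET fluorescence, measured 2 h after substrate addition at room temperature. Beforehand, UAS-bla HEK293H cells carrying the PPARd reporter were exposed to compounds with L165041 at 300 nM final for 17 h at 37 C.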

[5] = qHTS assay to identify small molecule agonists of the farnesoid-X-receptor (FXR) signaling pathway - cell viability counter screen (AID 743218; active means well fitted curve in the direction sought with a large enough effect in the repeat runs; an effect the other way counts as inactive or inconclusive; further: nearly all actives have a fitted effect of over 45% in size)
Method in brief: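 HEK 293T FXR-bla cells; 5 h pre-incubation, 16 h compound exposure at 37 C; LiveBLAzer substrate 2 h RT, then CellTiter-Glo 30 min RT, luminescence.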

[6] = qHTS assay to identify small molecule antagonists of the farnesoid-X-receptor (FXR) signaling pathway - cell viability counter screen (AID 743221; active means well fitted cell-killing curve with a large enough effect in the repeat runs, not every such curve was filed as active; further: nearly all actives have a fitted effect of over 50% in size)
Method in brief: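 Cytotoxicity counter screen run in the FXR-bla reporter wells: HEK 293T cells exposed to compound with 50 uM (final) chenodeoxycholic acid for 16 h, 37 C, then viability measured by CellTiter-Glo luminescence after 30 min, room temperature.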

[7] = biological target: Vitamin D3 receptor (Homo sapiens) (UniProt P11473); experiment: qHTS assay to identify small molecule agonists of the vitamin D receptor (VDR) signaling pathway (AID 743222)
Vitamin D3 receptor (Homo sapiens), sequence (P11473 whole entry, looked up): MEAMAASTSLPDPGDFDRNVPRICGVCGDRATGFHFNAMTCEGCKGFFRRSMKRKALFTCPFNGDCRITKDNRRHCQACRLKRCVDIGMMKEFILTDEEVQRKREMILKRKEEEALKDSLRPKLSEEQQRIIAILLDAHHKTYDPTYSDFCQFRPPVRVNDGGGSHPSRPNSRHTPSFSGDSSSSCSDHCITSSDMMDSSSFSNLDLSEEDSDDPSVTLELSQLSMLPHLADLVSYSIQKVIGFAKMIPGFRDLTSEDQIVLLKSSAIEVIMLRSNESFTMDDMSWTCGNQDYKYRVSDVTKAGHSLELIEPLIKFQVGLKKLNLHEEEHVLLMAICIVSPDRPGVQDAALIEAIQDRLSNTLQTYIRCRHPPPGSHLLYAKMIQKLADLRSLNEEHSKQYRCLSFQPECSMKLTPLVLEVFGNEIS
Method in brief: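 VDR-bla cells, 2,000/well; 4 h preincubation 37C; cpd (DMSO) 16 h; LiveBLAzer B/G substrate 2 h RT; fluorescence intensity read.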

[8] = biological target: Vitamin D3 receptor (Homo sapiens) (UniProt P11473); experiment: qHTS assay to identify small molecule antagonists of the vitamin D receptor (VDR) signaling pathway (AID 743223; active means well fitted inhibition curve with a large enough effect in the signal ratio in the repeat runs, not every such curve was filed as active; the % refers to the signal ratio)
Method in brief: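 Antagonist mode: compound added to VDR-bla cells alongside agonist 1alpha,25-dihydroxyvitamin D3 (3 nM final), incubation 16 h at 37C. Read-out is LiveBLAzer FRET fluorescence, 2 h at room temperature.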

[9] = qHTS assay to identify small molecule agonists of the vitamin D receptor (VDR) signaling pathway - cell viability counter screen (AID 743224; active means well fitted curve in the direction sought with a large enough effect in the repeat runs; an effect the other way counts as inactive or inconclusive; further: series mostly up to about 63 µM; nearly all actives have a fitted effect of over 50% in size)
Method in brief: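 Luminescence from CellTiter-Glo, read after 30 min at room temperature, reports viability of VDR-bla cells treated with compounds for 16 h at 37C in the wells used for the beta-lactamase FRET read.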

[10] = qHTS assay to identify small molecule antagonists of the vitamin D receptor (VDR) signaling pathway - cell viability counter screen (AID 743225; active means well fitted curve in the direction sought with a large enough effect in the repeat runs; an effect the other way counts as inactive or inconclusive; further: nearly all actives have a fitted effect of over 50% in size)
Method in brief: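 Cytotoxicity counter screen read by CellTiter-Glo luminescence (30 min, room temperature) in the same wells as the VDR-bla antagonist readout. HEK 293T VDR-UAS-bla cells had 16 h at 37C with compound and 3 nM (final) 1-alpha,25-dihydroxyvitamin D3, then 2 h with FRET substrate.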

[11] = qHTS assay to identify small molecule agonists of the NFkB signaling pathway - cell viability counter screen (AID 1159515); further: series mostly up to about 61 µM; nearly all actives have a fitted effect of over 55% in size
Method in brief: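 Luminescence from CellTiter-Glo (30 min, room temperature) gives viability, measured in the same wells as the beta-lactamase reporter read. Cells were NFkB-bla ME-180, 2,000 per well, treated 5 hr with compounds.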

[12] = qHTS assay to identify small molecule agonists of the endoplasmic reticulum stress response signaling pathway (AID 1159516; active means well fitted activation curve with a large enough effect in the signal ratio in the repeat runs, not every such curve was filed as active; the % refers to the signal ratio)
Method in brief: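 Read-out is beta-lactamase cleavage of a FRET substrate (405 nm excitation; 460 and 530 nm emissions) in ESRE-bla HeLa cells after a 5 hr compound exposure at 37 C. Substrate incubation ran 2 hr at room temperature.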

[13] = qHTS assay to identify small molecule agonists of the endoplasmic reticulum stress response signaling pathway - cell viability counter screen (AID 1159517)
Method in brief: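 ESRE-bla HeLa cells, 1,500 per well, seeded overnight then treated with compounds for 5 hr at 37 C. After the beta-lactamase read, viability in the same wells is measured by CellTiter-Glo luminescence after 30 min at room temperature.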

[14] = biological target: Nuclear receptor ROR-gamma (Homo sapiens) (UniProt P51449); experiment: qHTS assay to identify small molecule antagonists of the retinoid-related orphan receptor gamma (ROR-gamma) signaling pathway (AID 1159521; active means well fitted curve in the direction sought with a large enough effect in the repeat runs; an effect the other way counts as inactive or inconclusive)
Method in brief: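 Antagonist read-out: drop in luminescence (ONE-Glo) from an RORE-LUC reporter in CHO cells with doxycycline-inducible ROR-gamma; 2 hr compound pretreatment, 1 uM doxycycline, 16 hr incubation at 37 C.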

[15] = qHTS assay to identify small molecule agonists of the AP-1 signaling pathway - cell viability counter screen (AID 1159525); further: nearly all actives have a fitted effect of over 55% in size
Method in brief: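 AP-1-bla ME-180 cells in Opti-MEM with 0.5% dialyzed FBS, compound exposure 5 h at 37 C in 15-point titration. Viability read in the same wells as ATP content by CellTiter-Glo luminescence, normalised to tetra-n-octylammonium bromide and DMSO controls.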

[16] = qHTS assay to identify small molecule agonists of the AP-1 signaling pathway (AID 1159526)
[17] = biological target: Retinoic acid receptor RXR-alpha (Homo sapiens) (UniProt P19793); experiment: qHTS assay to identify small molecule agonists of the RXR signaling pathway (AID 1159527); further: nearly all actives have a fitted effect of over 35% in size
Retinoic acid receptor RXR-alpha (Homo sapiens), sequence (P19793 whole entry, looked up): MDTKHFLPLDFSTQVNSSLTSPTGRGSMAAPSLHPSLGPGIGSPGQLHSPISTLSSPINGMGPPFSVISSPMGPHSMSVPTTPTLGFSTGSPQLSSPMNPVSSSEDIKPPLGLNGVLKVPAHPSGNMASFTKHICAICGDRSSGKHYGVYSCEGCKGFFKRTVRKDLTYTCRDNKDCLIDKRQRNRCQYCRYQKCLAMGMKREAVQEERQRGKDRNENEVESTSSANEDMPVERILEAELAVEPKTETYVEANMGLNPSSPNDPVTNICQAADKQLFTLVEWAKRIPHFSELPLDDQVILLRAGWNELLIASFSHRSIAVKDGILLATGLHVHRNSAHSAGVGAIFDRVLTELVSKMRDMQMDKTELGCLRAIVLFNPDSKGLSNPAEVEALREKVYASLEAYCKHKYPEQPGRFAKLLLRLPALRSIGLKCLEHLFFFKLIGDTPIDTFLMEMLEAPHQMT
Method in brief: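 Agonist-mode beta-lactamase reporter assay: HEK 293T RXR-alpha-UAS-bla cells treated 16 hr at 37 C with compounds, 9-cis retinoic acid as positive control. LiveBLAzer FRET substrate, 405 nm excitation, 460/530 nm emission.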

[18] = biological target: Bile acid receptor (Homo sapiens) (UniProt Q96RI1); experiment: qHTS assay to identify small molecule antagonists of the farnesoid-X-receptor (FXR) signaling pathway (AID 743217; active means well fitted inhibition curve with a large enough effect in the signal ratio in the repeat runs, not every such curve was filed as active; the % refers to the signal ratio)
Bile acid receptor (Homo sapiens), sequence (Q96RI1 whole entry, looked up): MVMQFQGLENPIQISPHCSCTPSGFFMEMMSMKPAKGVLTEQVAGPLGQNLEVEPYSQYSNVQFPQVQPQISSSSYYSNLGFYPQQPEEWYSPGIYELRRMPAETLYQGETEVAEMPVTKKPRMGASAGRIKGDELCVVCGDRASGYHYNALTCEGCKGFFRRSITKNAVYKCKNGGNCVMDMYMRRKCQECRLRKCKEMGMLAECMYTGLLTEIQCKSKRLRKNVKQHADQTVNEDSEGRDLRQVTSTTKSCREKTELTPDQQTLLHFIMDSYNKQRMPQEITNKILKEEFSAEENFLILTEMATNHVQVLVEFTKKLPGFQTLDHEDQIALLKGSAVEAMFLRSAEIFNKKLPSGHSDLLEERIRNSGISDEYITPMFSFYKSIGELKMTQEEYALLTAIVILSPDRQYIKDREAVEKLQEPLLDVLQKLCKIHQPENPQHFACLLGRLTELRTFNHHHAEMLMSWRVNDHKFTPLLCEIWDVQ
Method in brief: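 HEK 293T FXR-UAS-bla, 5000 cells/well; compound + CDCA 50 uM final; 16 h, 37 °C; B/G FRET substrate 2 h RT; fluorescence.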

[19] = biological target: Bile acid receptor (Homo sapiens) (UniProt Q96RI1); experiment: qHTS assay to identify small molecule agonists of the farnesoid-X-receptor (FXR) signaling pathway (AID 743220; active means well fitted activation curve with a large enough effect in the signal ratio in the repeat runs, not every such curve was filed as active; the % refers to the signal ratio)
Method in brief: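 Beta-lactamase reporter under UAS control in GeneBLAzer FXR HEK 293T cells (5000/well) measured with LiveBLAzer FRET substrate after 2 h at room temperature. Compound exposure lasted 16 h at 37C.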

Measured: Potency

CCCCCC(C)=O
inactive: [1] | [2] | [3] | [4] | [5] | [6] | [7] | [8] | [9] | [10] | [11] | [12] | [13] | [14] | [15] | [16] | [17]

CCn1cc(C(=O)O)c(=O)c2cc3c(cc21)OCO3
inactive: [1] | [2] | [3] | [4] | [18] | [5] | [19] | [6] | [7] | [8] | [9] | [10] | [11] | [12] | [13] | [14] | [15] | [16] | [17]

NCCNCCNCCN
inactive: [1] | [18] | [5] | [19] | [6] | [7] | [8] | [9] | [10] | [11] | [12] | [13] | [14] | [15] | [16] | [17]

Cc1ccc(Cl)cc1
inactive: [1] | [2] | [4] | [18] | [5] | [19] | [6] | [7] | [8] | [9] | [10] | [11] | [12] | [13] | [14] | [15] | [16] | [17]

COc1ccccc1[N+](=O)[O-]
inactive: [1] | [18] | [5] | [19] | [6] | [7] | [8] | [9] | [10] | [11] | [12] | [13] | [14] | [15] | [16] | [17]

CCOC(=O)CC(=O)OCC
inactive: [1] | [2] | [4] | [18] | [5] | [19] | [6] | [7] | [8] | [9] | [10] | [11] | [12] | [13] | [14] | [15] | [16] | [17]

COC(=O)OC
inactive: [1] | [2] | [3] | [4] | [5] | [6] | [7] | [9] | [10] | [11] | [12] | [13] | [14] | [15] | [16] | [17]

Cc1cccc(C)c1[N+](=O)[O-]
inactive: [1] | [2] | [3] | [4] | [5] | [6] | [7] | [8] | [9] | [10] | [11] | [12] | [13] | [14] | [15] | [16] | [17]
